Compound activity as filed in PubChem BioAssay.
Sampled rows, rich in hits. Any-hit rate of the full collection: about 6.8%.
MK inhibit = S. pneumoniae MK inhibitors, primary screen, biochemical, PK/LDH-coupled NADH absorbance; mevalonate kinase [Streptococcus pneumoniae D39]; purified MK, PK/LDH-coupled NADH absorbance 340 nm; inhibition, % at 10 µM; hit rate 0.48% among 65,000; AID 555, 2006;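 active = ranked among the strongest by inhibition in the single 10 µM screen, a fixed top-ranked set picked for dose follow-up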
Fluor 339 460 = intrinsic fluorescence of library compounds, ex339/em460 – biochemical, MLSMR library, data from DPM-DC assay, artefact control, profiling panel. hit rate 5.5% among 65,000. AID 709, 2007. fluorescence fold increase at 10 µM. compound autofluorescence, ex339/em460 nm, NADH buffer; active compounds read high; 1 = no-compound wells, NADH background;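 active = at 10 µM, mean starting fluorescence two-fold or more over control wells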;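 note: signal is the first read of a kinetic run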
Spn PMK inh = S. pneumoniae PMK inhibitors, primary screen, biochemical, mevalonate pathway, pilot trial included | AID 539, 2006 | hit rate 0.49% among 65,000 | phosphomevalonate kinase (Streptococcus pneumoniae D39) | inhibition, % at 10 µM | purified PMK, PK/LDH-coupled NADH absorbance 340 nm;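 active = top-ranked compounds by inhibition in the single 10 µM screen, taking a fixed number of the strongest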;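 note: 0% = full reaction with DMSO carrier and 100% = background rate without enzyme reaction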
NADH enzymes = inhibitors of PK/LDH coupling enzymes, profiling panel, artefact control, biochemical, MLSMR library; IC50, µM (titrated, usually from 10 µM), without a hit: top-dose inhibition; coupled PK/LDH NADH assays, four targets; hit rate 0.02% among 65,000;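 active = single-dose screening hits from any of four coupled enzyme assays that gave an IC50 when retested across doses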;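 note: the DPM-DC format reads NADH fluorescence rather than 340 nm absorbance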
DPM-DC inhibit = S. pneumoniae DPM-DC inhibitors, primary screen, biochemical, PK/LDH-coupled NADH fluorescence | calls only at 10 µM | purified DPM-DC | hit rate 0.49% among 65,000 | diphosphomevalonate decarboxylase (Streptococcus pneumoniae D39) | AID 556, 2006;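 active = the 320 compounds with the highest percent inhibition in the single-dose primary screen, excluding strongly autofluorescent ones, cut at about 32% in these data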;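 note: kinetic rate of NADH fluorescence loss reporting ADP formed by the decarboxylase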
Abs 340nm = compound light absorbance at 340 nm, profiling panel, artefact control, biochemical, MLSMR library, data from PS, PMK, MK assays | 65,000 tested, under 10 active | fold change at 10 µM | compound absorbance at 340 nm, fold over control;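 active = at 10 µM dose, initial 340 nm absorbance at least 2 fold that of control wells; inactive = change under 2 fold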;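 note: initial absorbance extrapolated from kinetic A340 decline of NADH oxidation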
The depositor's hits bear a star; i = inactive; nt = not tested or not shown; + = active, no number.

SMILES	MK inhibit	Fluor 339 460	Spn PMK inh	NADH enzymes	DPM-DC inhibit	Abs 340nm
COC(=O)c1cn(NC(=O)c2cccnc2)c(=O)c2ccccc12	3.0	1.08	10.0	3.0%	i	1.01
CCn1cc(C(=O)NCc2ccc(Cl)cc2)c(=O)c2cc(S(=O)(=O)N3CCOCC3)ccc21	5.0	1.07	5.0	3.0%	i	1.09
CCOC(=O)N1CCC(NC(=O)c2cccn3c(=O)c4cc(Br)ccc4nc23)CC1	4.0	2.24*	18.0	7.0%	i	1.03
Cn1nnnc1Sc1ncnc2scc(-c3ccccc3)c12	7.0	1.08	14.0	7.0%	i	0.98
CCOC(=O)c1cnc(-n2nc(C)cc2C)nc1NC(C)c1ccccc1 (stereo not given)	10.0	1.17	11.0	2.0%	i	1
CN(C)C(=O)N1CCC(C(=O)NCc2cccs2)CC1	0.0	0.58	22.0	22.0%	+	1.01
COC(=O)c1ccccc1NC(=O)CN1C(=O)C2CCCN2c2ncc(Cl)cc21 (stereo not given)	13.0	2.07*	4.0	12.0%	i	1.07
Cc1cc(C)n(-c2ccc(C(=O)Nc3nnc(C4CC4)s3)cc2)n1	1.0	0.94	15.0	8.0%	i	1.08
O=C1CC(c2ccco2)Cc2nc(Nc3nc(-c4ccccc4)c4ccccc4n3)ncc21 (stereo not given)	12.0	1.54	10.0	9.0%	i	1.16
CCOC(=O)Cc1c(C)nc2c(-c3cccc(Br)c3)c[nH]n2c1=O	1.0	2.17*	4.0	3.0%	nt	1.13
CCN(CC)c1ccc2cc(-c3nc4ccccc4n3C)c(=O)oc2c1	5.0	2.13*	4.0	5.0%	nt	1.05
Cc1c(CCC(=O)O)c(=O)oc2cc3occ(-c4ccc(F)cc4)c3cc12	11.0	1.63	8.0	9.0%	i	1.07
COc1ccc2[nH]c(=O)c(CN(Cc3ccccc3)Cc3nnnn3CC3CCCO3)cc2c1 (stereo not given)	12.0	2.32*	10.0	13.0%	i	1.05
CCOCCCn1cnc2c(c1=O)c1nc3ccccc3nc1n2-c1ccccc1	8.0	2.97*	13.0	11.0%	i	1.13
CCCCSc1nc(N)c(C#N)c(-c2cccs2)c1C#N	5.0	1.16	0.0	2.0%	i	1.08
O=c1c2c(nc3c(-c4cccc(Br)c4)c[nH]n13)CCCC2	0.0	2.66*	14.0	7.0%	i	1.03
CN1c2ccccc2-c2nc3ccccc3n2C1c1ccccn1 (stereo not given)	7.0	2.24*	0.0	4.0%	nt	1.07
COc1ccc(-n2nc3c(c2NC(=O)c2c(F)cccc2Cl)CS(=O)C3)cc1 (stereo not given)	9.0	1.12	5.0	9.0%	i	1.02
O=C1c2ccccc2C(=O)N1CCCc1nc2ccccc2c(=O)n1Cc1ccco1	6.0	1.03	13.0	8.0%	i	1.03
CN(Cc1ccccc1)c1nc2c(c(=O)[nH]c(=O)n2C)n1C	10.0	1.02	12.0	7.0%	i	1
CCN(CC)S(=O)(=O)c1ccc2[nH]cc(C(=O)NCCN3CCCCCC3)c(=O)c2c1	0.0	2.92*	17.0	8.0%	i	1.06
CC1(C)Cc2c(C#N)c(NCCc3ccccc3)nc(-c3ccco3)c2CO1	0.0	2.33*	0.0	0.0%	nt	1.09
Cc1cc(N2CCC(C)CC2)nc2ccc(N3C(=O)CCC3=O)cc12	4.0	5.04*	8.0	6.0%	nt	1.03
CC(C)CCNC(=O)C(c1ccco1)N(Cc1ccccc1)C(=O)c1snc(C(N)=O)c1N (stereo not given)	13.0	1.93	15.0	15.0%	i	1.04
Cc1ccc(S(=O)(=O)CCc2nc3ccccc3n2CCC#N)cc1	2.0	1.12	0.0	3.0%	i	1.04
SMILES	MK inhibit	Fluor 339 460	Spn PMK inh	NADH enzymes	DPM-DC inhibit	Abs 340nm
CCOC(=O)C1CCN(c2ncnc3c2[nH]c2cccc(OC)c23)CC1	9.0	3.74*	16.0	13.0%	nt	1.13
c1ccc(-c2nnc(Cn3c4ccccc4c4nc5ccccc5nc43)o2)cc1	9.0	3.6*	8.0	9.0%	nt	1.12
Cc1cccc(N2CCN(C(=O)c3cc4c(C)nc5ccccc5c4o3)CC2)c1C	10.0	1.09	25.0	12.0%	i	1.02
CCOc1ccc2[nH]c(C)c(CN3CCCCC3)c(=O)c2c1	10.0	3.04*	0.0	4.0%	i	1.08
CCC(=O)Nc1cccc(-c2nc3ccccc3o2)c1	0.0	1.16	3.0	1.0%	i	1.05
Cc1cc(C)c(C#N)c(SCC(=O)CC(=O)OC(C)C)n1	6.0	2.98*	7.0	13.0%	i	1.01
COc1cccc(C2/C(=C(\O)c3ccc4c(c3)OCO4)C(=O)C(=O)N2CCN(C)C)c1OC (stereo not given)	0.0	1.09	0.0	0.0%	i	1.14
COc1ccc(-c2cc(C(F)(F)F)n3ncc(C(=O)NCC4CCCO4)c3n2)cc1OC (stereo not given)	0.0	1.7	0.0	3.0%	i	1.14
O=c1c2ccccc2nc(-c2ccccc2)n1Cc1ccco1	8.0	1.16	3.0	4.0%	i	0.99
N#Cc1c(N)n(CCCN2CCOCC2)c2nc3ccccc3nc12	4.0	3.85*	6.0	5.0%	nt	1.02
CCOC(=O)N1CCN(C(=O)Nc2ccc3nc(C)sc3c2)CC1	0.0	1.22	4.0	1.0%	i	1.04
Oc1c(C(c2cccc(F)c2)N2CCN(Cc3ccccc3)CC2)sc2ncnn12 (stereo not given)	7.0	1.04	1.0	3.0%	i	1.07
Cc1cc2cc(CN(CCCO)S(=O)(=O)c3cccc4nsnc34)c(=O)[nH]c2cc1C	12.0	1.06	19.0	10.0%	i	1.1
CCOC(=O)c1ccccc1NC1c2ccccc2C(=O)N1c1ccc(C)cn1 (stereo not given)	5.0	1.56	2.0	4.0%	i	1.03
CC12CCC(C(=O)NCc3ccco3)(OC1=O)C2(C)C (stereo not given)	3.0	1.11	4.0	2.0%	i	1
COc1ccc(-c2cc3nc(-c4ccccc4)cc(N4CCC5(CC4)OCCO5)n3n2)cc1	6.0	4.85*	9.0	8.0%	nt	1.03
Cc1cc(C)nc(Nc2nc(C)c3cc4c(cc3n2)OCO4)n1	9.0	3.52*	16.0	13.0%	nt	1.15
COc1ccc(-c2coc3cc(O)ccc3c2=O)cc1OC	0.0	3.62*	17.0	16.0%	+	1.08
CCOC(=O)C1CCN(S(=O)(=O)c2cccc(-c3cn4cccnc4n3)c2)CC1	9.0	2.1*	0.0	5.0%	nt	1.09
CCOCCCn1c(=NC(=O)c2cccnc2)c(C(=O)OCC)cc2c(=O)n3ccccc3nc21	8.0	3.63*	10.0	9.0%	nt	1.08
CCCc1[nH]nc2c1C(c1ccc(O)cc1OCC)C(C#N)=C(N)O2 (stereo not given)	0.0	1.17	6.0	2.0%	i	1.04
COc1cccc(CN2CCN(C(=O)c3cccc4ccccc34)CC2)c1OC	7.0	1.12	9.0	5.0%	i	1.04
COc1ccc(-c2noc(-c3ccccc3F)n2)cc1	4.0	1.1	8.0	5.0%	i	1.03
CCOc1ccc(-c2nc3n(c(=O)c2C#N)CCCS3)cc1	11.0	2.76*	8.0	14.0%	i	1.14
